# Measurements taken from the supplement of paper PMC6992640.
# ± gives the standard deviation of the averaged measurements.
# Assays:
# Experiment in all cases: cell viability (% of vehicle); higher = less cytotoxic
# Settings in all cases: 10 µM; 72 h
# HCI01 = system: HCI01 (cells of a triple-negative basal-like breast cancer xenograft)
# HCI03 = system: HCI03 (cells of an ER-positive luminal breast cancer xenograft)
# HCI09 = system: HCI09 (cells of a triple-negative luminal androgen receptor type breast cancer xenograft)
# HCI11 = system: HCI11 (cells of an ER-positive luminal breast cancer xenograft)
# HCI13 = system: HCI13 (cells of an ER-positive luminal breast cancer xenograft)
# HCI16 = system: HCI16 (cells of a triple-negative basal-like breast cancer xenograft)
# UCD52 = system: UCD52 (cells of a triple-negative basal-like breast cancer xenograft)
# WHIM2 = system: WHIM2 (cells of a triple-negative basal-like breast cancer xenograft)
# WHIM30 = system: WHIM30 (cells of a triple-negative basal-like breast cancer xenograft)
# 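Note: PDX cells carrying CMV promoter-driven luciferase, viability read as total photon flux per second by IVIS imaging following D-luciferin, vehicle control 0.1% DMSO.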
SMILES,cell viability (HCI01),cell viability (HCI03),cell viability (HCI09),cell viability (HCI11),cell viability (HCI13),cell viability (HCI16),cell viability (UCD52),cell viability (WHIM2),cell viability (WHIM30)
CCC1(O)CC2CN(CCc3c([nH]c4ccccc34)C(C(=O)OC)(c3cc4c(cc3OC)N(C)C3C(O)(C(=O)OC)C(OC(C)=O)C5(CC)C=CCN6CCC43C65)C2)C1 (stereo not drawn) [vinblastine],123 ± 3.3,91.1,45.7 ± 42,96.2,37.6 ± 3.4,164,68 ± 10,80.7 ± 22,124 ± 17
NC(=O)CC[C@H](N)C(=O)O [L-Glutamine],85.6 ± 8.7,92.8,92.2 ± 25,87.4,101.1 ± 0.78,97.3,82.9 ± 3.6,104 ± 3.9,70.6 ± 7.1
COc1cc2nc(N3CCN(C(=O)C4CCCO4)CC3)nc(N)c2cc1OC.Cl.O.O (stereo not drawn) [Terazosin HCl],137 ± 8,116,110 ± 19,101,104 ± 2,123,85.8 ± 15,113 ± 5.9,114 ± 12
Cl.O=C1CC2(CCCC2)CC(=O)N1CCCCN1CCN(c2ncccn2)CC1 [Buspirone HCl],110 ± 16,95.5,91.3 ± 8.6,101,76.7 ± 2,119,106 ± 3.5,104.3 ± 0.12,90.4 ± 8.1
CC(=O)N[C@H](Cc1ccc2ccccc2c1)C(=O)N[C@H](Cc1ccc(Cl)cc1)C(=O)N[C@H](Cc1cccnc1)C(=O)N[C@@H](CO)C(=O)N[C@@H](Cc1ccc(O)cc1)C(=O)N[C@H](CCCNC(N)=O)C(=O)N[C@@H](CC(C)C)C(=O)N[C@@H](CCCNC(=N)N)C(=O)N1CCC[C@H]1C(=O)N[C@H](C)C(N)=O [Cetrorelix],111 ± 16,131,96.7 ± 19,102,190 ± 48,151,96.1 ± 7,122 ± 61,132 ± 7.8
CNNCc1ccc(C(=O)NC(C)C)cc1.Cl [Procarbazine HCl],93.5 ± 4.4,90.5,96.1 ± 13,99.7,104 ± 21,87.6,79.7 ± 13,98 ± 16,83.91 ± 0.74
Cc1ccc(-n2[nH]c(C)c(NN=C3C=CC=C(c4cccc(C(=O)O)c4)C3=O)c2=O)cc1C.NCCO.NCCO [Eltrombopag Olamine],82.7 ± 71,79.3,26.4 ± 4,71,43.8 ± 1.1,119,76.8 ± 6.6,36.8 ± 0.9,104 ± 17
CNS(=O)(=O)Cc1ccc2[nH]cc(CCN(C)C)c2c1.O=C(O)CCC(=O)O [Sumatriptan Succinate],89.3 ± 18,110,89.6 ± 31,82.8,81.4 ± 5.5,120,101 ± 13,106 ± 18,106 ± 4.2
Nc1nc(=O)c2ncn(COCCO)c2[nH]1 [Acyclovir],103 ± 7.2,107,55.9 ± 49,113,154 ± 13,87.8,91.1 ± 11,96 ± 2.8,108 ± 19
Cc1ccc(C(=O)C(C)CN2CCCCC2)cc1.Cl (stereo not drawn) [Tolperisone HCl],118 ± 20,118,101 ± 3.6,92.5,47.8 ± 8.8,109,92.3 ± 8.6,130 ± 6.4,110 ± 3.9
Cl.NC1=NCC2c3ccccc3Cc3ccccc3N12 (stereo not drawn) [Epinastine HCl],102 ± 1.5,94.8,82.5 ± 4.8,95.5,79.4 ± 1.9,118,79 ± 1.4,96.5 ± 8.4,89.3 ± 7
O=C1C(CCC(O)c2ccc(F)cc2)C(c2ccc(O)cc2)N1c1ccc(F)cc1 (stereo not drawn) [Ezetimibe],109 ± 6.1,102,86.6 ± 20,92.5,121 ± 3.4,97.3,81.4 ± 3.2,96 ± 5.4,100 ± 5.3
NC(CC(=O)N1CCn2c(nnc2C(F)(F)F)C1)Cc1cc(F)c(F)cc1F.O.O=P(=O)OO.[HH] (stereo not drawn) [Sitagliptin phosphate monohydrate],134 ± 15,154,94.1 ± 15,131,135 ± 37,135,120 ± 3.7,115.8 ± 0.55,144 ± 14
CNC(=O)c1ccc(N2C(=S)N(c3ccc(C#N)c(C(F)(F)F)c3)C(=O)C2(C)C)cc1F [MDV3100 (Enzalutamide)],115 ± 11,138,104.5 ± 0.14,96.1,94.3 ± 22,107,117 ± 6,97.9 ± 3.6,157 ± 1.9
CN(N=O)C(=O)NC1C(O)OC(CO)C(O)C1O (stereo not drawn) [Streptozocin],105 ± 4.3,123,104 ± 6.3,99.5,89.38 ± 0.52,113,83.17 ± 0.58,85 ± 16,123.9 ± 1.1
CC(CCC(=O)O)C1CCC2C3C(O)CC4CC(O)CCC4(C)C3CCC12C (stereo not drawn) [Ursodiol],90.9 ± 70,150,100.8 ± 0.88,95.2,126 ± 9.4,124,89.82 ± 0.32,111 ± 9.3,155 ± 12
CC[N+](CC)(CC)CCOc1cccc(OCC[N+](CC)(CC)CC)c1OCC[N+](CC)(CC)CC.[I-].[I-].[I-] [Gallamine Triethiodide],107 ± 9.8,118,94.6 ± 20,88.1,107 ± 8.3,92.6,98 ± 6.3,118 ± 6.2,79.5 ± 6.1
COc1cc2nc(N(C)CCCNC(=O)C3CCCO3)nc(N)c2cc1OC.Cl (stereo not drawn) [Alfuzosin HCl],103 ± 3,97.4,105 ± 8.8,113,101 ± 24,113,91.6 ± 8.4,85.5 ± 3,133 ± 8.8
CCCN(CCC)CCc1cccc2c1CC(=O)N2.Cl [Ropinirole HCl],61.7 ± 39,93.8,87.9 ± 2.6,86.3,95.9 ± 8.2,102,78.9 ± 7.1,91.6 ± 38,126 ± 12

SMILES,cell viability (HCI01),cell viability (HCI03),cell viability (HCI09),cell viability (HCI11),cell viability (HCI13),cell viability (HCI16),cell viability (UCD52),cell viability (WHIM2),cell viability (WHIM30)
OCC(O)C(O)C(O)CO (stereo not drawn) [Xylitol],96.8 ± 14,133,101 ± 15,95.5,97 ± 3.2,101,101 ± 7.7,90.3 ± 14,83.1 ± 8.9
OCC(O)C(O)C(O)C(O)CO (stereo not drawn) [Sorbitol],89.2 ± 28,132,92.6 ± 8.6,84,102 ± 3.2,111,87.63 ± 0.58,86.6 ± 8.6,83.33 ± 0.53
CCCC(CCC)C(=O)O [Valproic acid],102 ± 13,121,133 ± 28,103,143 ± 3.3,106,95.8 ± 6.9,95.6 ± 7.5,83.36 ± 0.16
"Cc1[nH]c(C=C2C(=O)Nc3ccccc32)c(C)c1CCC(=O)O [TSU-68 (SU6668,Orantinib)]",79.2 ± 19,116,90.8 ± 25,106,60.8 ± 6.6,111,123 ± 18,60.9 ± 4.7,112 ± 13
CCCN1CCCCC1C(=O)Nc1c(C)cccc1C.Cl.O (stereo not drawn) [Ropivacaine hydrochloride monohydrate],86.9 ± 16,116,105 ± 16,96.1,110.3 ± 0.64,117,96.2 ± 12,90.8 ± 14,100 ± 9.1
CCCCC(=O)N(Cc1ccc(-c2ccccc2-c2nn[nH]n2)cc1)C(C(=O)O)C(C)C (stereo not drawn) [Valsartan],112 ± 6,118,118 ± 24,97.2,116 ± 24,119,108 ± 10,101 ± 16,199 ± 25
CC(C)(C)c1cc(C(C)(C)C)c(NC(=O)c2c[nH]c3ccccc3c2=O)cc1O [Ivacaftor (VX-770)],41.4 ± 24,83.8,18.7 ± 3.1,139,29.5 ± 4.1,121,97.2 ± 20,34.4 ± 0.58,200 ± 19
Cc1ccsc1C(=CCCN1CCC[C@@H](C(=O)O)C1)c1sccc1C [Tiagabine],96.4 ± 12,81.9,105 ± 4.9,84.2,96.9 ± 1.7,115,89.1 ± 5.2,100 ± 22,96 ± 12
COc1ccc2cccc(CCNC(C)=O)c2c1 [Agomelatine],92.5 ± 10,139,99.7 ± 4.7,92.4,89.4 ± 2.2,105,86.1 ± 12,89.9 ± 20,136 ± 11
Cn1c([N+](=O)[O-])cnc1COC(N)=O [Ronidazole],95.3 ± 20,134,94.5 ± 2.1,88.1,102 ± 13,108,91.2 ± 2.2,90.4 ± 19,102 ± 2.5
Nc1ccn(C2OC(CO)C(O)C2(F)F)c(=O)n1 (stereo not drawn) [Gemcitabine],70.3 ± 11,95.9,75.1 ± 9.5,112,118 ± 5.3,64.7,100.6 ± 0.62,78.9 ± 22,119 ± 12
CC(=O)Oc1ccccc1C(=O)O [Aspirin (Acetylsalicylic acid)],174 ± 16,107,98.5 ± 3.8,136,148 ± 30,151,142 ± 13,101 ± 16,160 ± 23
O=C(NC(CO)C(O)c1ccc([N+](=O)[O-])cc1)C(Cl)Cl (stereo not drawn) [Chloramphenicol],109 ± 15,128,102 ± 12,86.1,81.3 ± 6.8,90.9,92.9 ± 3.5,106 ± 27,100 ± 18
COc1ccccc1OCC(O)CN1CCN(CC(=O)Nc2c(C)cccc2C)CC1 (stereo not drawn) [Ranolazine],136 ± 2.8,96.3,134 ± 75,103,120 ± 35,120,89.4 ± 19,109 ± 19,130 ± 17
CC1(C)SC2C(NC(=O)C(N)c3ccc(O)cc3)C(=O)N2C1C(=O)O (stereo not drawn) [Amoxicillin],123 ± 28,112,103 ± 4.6,112,141 ± 17,120,84.9 ± 12,138 ± 44,102 ± 10
COc1ccc(-c2ccc3cc(C(=O)O)ccc3c2)cc1C12CC3CC(CC(C3)C1)C2 [Adapalene],119 ± 6.1,81.4,92.2 ± 40,95.5,139 ± 23,82.7,179 ± 28,83.8 ± 12,114 ± 18
CC#CCn1c(N2CCCC(N)C2)nc2c1c(=O)n(Cc1nc(C)c3ccccc3n1)c(=O)n2C (stereo not drawn) [Linagliptin (BI-1356)],160 ± 22,108,95.4 ± 7.2,142,105 ± 6.1,179,136 ± 2.3,111 ± 1.3,167 ± 7.3
Cc1onc(-c2ccccc2)c1-c1ccc(S(N)(=O)=O)cc1 [Valdecoxib],126 ± 28,126,85.3 ± 11,98,109 ± 1.1,99.8,74 ± 11,95.5 ± 4.2,78.92 ± 0.35
